DAGLB inhibitor: DAGLB lipase inhibitors, primary screen, biochemical, fluorescence, HTS; Diacylglycerol lipase-beta (Homo sapiens), Q8NCG7; HEK293T DAGLB membrane lysate, EnzChek fluorogenic substrate; inhibition, % at 5.17 µM; hit rate 0.059% among 340,000; AID 504411, 2011; in the data active means inhibition above about 34%;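 further: 0% = enzyme with vehicle and 100% = wells lacking enzyme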
pPAFAH inh: pPAFAH enzyme inhibitors, primary screen, biochemical, fluorescence polarization, human; Platelet-activating factor acetylhydrolase (Homo sapiens), Q13093; recombinant pPAFAH, FP-rhodamine probe fluorescence polarization; inhibition, % at 3.39 µM; hit rate 1.5% among 330,000; AID 463082, 2010;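 active means inhibition above the mean inhibition across the screen plus 3 SD, cut at about 25% in these data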;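 further: inhibitors block binding of the rhodamine activity-based probe so polarization drops; 0% = enzyme with DMSO and 100% = wells lacking pPAFAH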
PAFAH1B2 FP inh: PAFAH1B2 enzyme inhibitors, primary screen, biochemical, fluorescence polarization, human; recombinant PAFAH1B2, FP-rhodamine activity probe; hit rate 1.2% among 340,000; Platelet-activating factor acetylhydrolase IB subunit alpha2 (Homo sapiens), P68402; inhibition, % at 3.39 µM;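 active means inhibition above the mean of all tested compounds plus 3 SD, cut at about 24% in these data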;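 further: 0% = enzyme with DMSO and 100% = wells lacking PAFAH1B2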
Target sequence (P68402 whole entry, looked up): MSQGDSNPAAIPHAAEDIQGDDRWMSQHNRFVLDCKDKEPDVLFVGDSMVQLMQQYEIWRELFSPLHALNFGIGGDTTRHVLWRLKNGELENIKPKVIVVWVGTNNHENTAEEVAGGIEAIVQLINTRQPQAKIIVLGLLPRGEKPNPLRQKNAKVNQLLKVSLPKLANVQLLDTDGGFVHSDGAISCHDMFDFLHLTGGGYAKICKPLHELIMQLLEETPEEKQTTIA
PAFAH1B3 inh: PAFAH1B3 enzyme inhibitors, primary screen, biochemical, fluorescence polarization, human; Platelet-activating factor acetylhydrolase IB subunit alpha1 (Homo sapiens), Q15102; recombinant PAFAH1B3, FP-rhodamine probe; inhibition, % at 3.39 µM; hit rate 0.28% among 340,000; AID 492972, 2010;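 active means inhibition above the screen-wide average of all tested compounds plus 3 SD, cut at about 25% in these data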;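 further: 0% = enzyme with DMSO only and 100% = wells lacking PAFAH1B3 protein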
PAFAH2 FP inh: PAFAH2 enzyme inhibitors, primary screen, biochemical, fluorescence polarization, human. recombinant PAFAH2, FP-rhodamine activity probe. inhibition, % at 3.39 µM. hit rate 0.99% among 340,000;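 active means inhibition above the mean over all tested compounds plus 3 SD, cut at about 30% in these data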;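 further: inhibitors block probe labeling of enzyme so polarization drops; 0% = enzyme with DMSO and 100% = wells lacking PAFAH2 protein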
ATG4B inhibitor: ATG4B protease inhibitors, primary screen, biochemical, fluorescence, uHTS; Cysteine protease ATG4B (Homo sapiens), Q9Y4P1; ATG4B cleavage of LC3-PLA2, NBD-HPC fluorescence, 1 h; inhibition, % at 8.33 µM; hit rate 0.51% among 340,000; in the data active means inhibition above about 40%
Target sequence (Q9Y4P1 whole entry, looked up): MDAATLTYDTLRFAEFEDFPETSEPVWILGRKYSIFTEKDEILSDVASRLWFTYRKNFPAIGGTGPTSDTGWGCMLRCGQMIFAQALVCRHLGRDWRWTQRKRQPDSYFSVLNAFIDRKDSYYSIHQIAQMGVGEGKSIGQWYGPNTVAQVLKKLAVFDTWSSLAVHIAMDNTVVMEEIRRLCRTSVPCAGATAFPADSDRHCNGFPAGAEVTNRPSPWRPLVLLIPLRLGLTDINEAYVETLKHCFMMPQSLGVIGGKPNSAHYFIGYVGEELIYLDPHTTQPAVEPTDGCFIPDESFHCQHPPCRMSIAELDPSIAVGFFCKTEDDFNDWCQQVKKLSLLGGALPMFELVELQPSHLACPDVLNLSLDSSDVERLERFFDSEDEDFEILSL
Starred values were filed as active, the others as inactive; x = not tested or not shown. This is a sample that favours compounds with a hit; in the whole collection about 3% have one here.

SMILES | DAGLB inhibitor | pPAFAH inh | PAFAH1B2 FP inh | PAFAH1B3 inh | PAFAH2 FP inh | ATG4B inhibitor
COc1ccccc1NS(=O)(=O)c1cc(NC(=O)Nc2ccc(Cl)cc2Cl)ccc1N1CCCCC1 | -6.9 | 33.9* | 13.6 | 6.8 | -25.8 | -11.9
CCOc1ccccc1C(=O)N[C@H](C(=O)OCc1csc(CC(=O)Nc2ccc(C)cc2)n1)C(C)C | -7.3 | 32.9* | -0.2 | 2.5 | 8.0 | 9.1
Cc1ccc(SC2=C(N(C)C)C(=O)c3ccccc3C2=O)cc1 | 10.2 | x | 24.5* | 34.2* | 18.9 | 1.2
COc1ccc(CCn2c(-c3ccc(C(C)(C)C)cc3)n[nH]c2=S)cc1OC | -2.3 | 1.0 | 24.7* | 5.3 | 11.0 | -15.7
N#CC(=C=[N-])C1=C(C#N)C(c2ccccc2F)C([n+]2ccccc2)C(O)(C2CC2)N1 (stereo not drawn) | 8.3 | 30.1* | -0.5 | 5.0 | 2.5 | -6.8
CN1C2Cc3c(n(C)c4ccccc34)C1CC=C2CO (stereo not drawn) | -1.3 | 5.3 | 1.1 | 8.0 | 3.2 | -9.3
CC1CCCN(S(=O)(=O)c2ccc(Cl)s2)C1 (stereo not drawn) | -3.7 | 4.1 | -1.0 | 4.1 | -2.2 | -16.2
CCN(CC)CCCN=C1N[C@@H](c2cccc(C(F)(F)F)c2)C(C(=O)OC)=C(C)N1CC | -0.9 | 1.8 | 4.6 | 5.5 | 2.3 | -13.0
COCCCNc1ncnc2ccc(C)cc12 | -2.9 | 25.1* | 3.4 | 0.9 | 3.9 | -11.6
O=C(NC1(O)C(=O)c2ccccc2C1=O)c1c(Cl)cccc1Cl | x | 7.3 | x | x | x | -8.5
Cc1c(C)c2ccc(OC(C)C(=O)N[C@@H](Cc3c[nH]c4ccccc34)C(=O)O)c(C)c2oc1=O (stereo partly drawn) | 3.0 | -1.6 | 24.5* | 2.5 | 0.7 | -26.2
COc1ccc2c(c1)O/C(=C\c1ccccc1C)C2=O | -12.3 | 27.2* | 2.2 | 3.8 | -8.4 | -9.5
N/C(=N\OC(=O)C12CC3CC(CC(C3)C1)C2)c1ccccn1 | 0.3 | -0.7 | 24.1* | 7.3 | 19.8 | 0.4
O=C(COC(=O)c1ccc2c(c1)C(=O)N(CCc1ccccc1)C2=O)Nc1ccc(OC(F)F)cc1 | -11.8 | 25.4* | 5.1 | 7.4 | -4.2 | -1.5
Cc1ccc(SCc2[nH]nc3c2C2(CCSCC2)C(C#N)=C(N)O3)cc1 | 4.6 | 2.1 | 38.1* | -5.7 | 1.3 | -3.3
COc1ccccc1-n1c(SCC(=O)N2CCOCC2)nc(O)cc1=O | 0.0 | 33.8* | -3.7 | 6.9 | -0.5 | 6.3
C/C(N)=C(/C#N)C(=O)COC(=O)c1oc2ccccc2c1COC(C)C | -1.9 | -1.3 | 0.6 | 6.6 | 0.3 | -10.8
CCn1c(SCC(=O)Nc2ccc3c(c2)OCCO3)nnc1C1CC1 | 0.9 | 1.7 | 4.6 | 1.5 | 2.1 | -6.7
CN(C)S(=O)(=O)c1cccc(C(=O)OCC(=O)Nc2sccc2C(N)=O)c1 | 0.9 | 0.7 | 2.4 | 15.4 | 11.7 | -11.5
Cc1ccc(NC(=O)COC(=O)CC2CCCC2)cc1F | -4.9 | 29.5* | -2.5 | 0.4 | 79.2* | -9.5
CC1CCCC(NC(=O)NC(=O)COC(=O)C2=NN(c3ccccc3)C(=O)CC2)C1C (stereo not drawn) | -3.5 | 0.4 | 4.8 | 4.0 | 1.4 | -7.5
Nc1ccc(SCc2cccnc2)cc1 | -3.1 | 1.7 | 6.9 | -1.0 | 4.3 | 1.3
N#Cc1c(NC(=O)c2ccco2)sc2c1CCC2 | 0.5 | 29.9* | 11.3 | 4.3 | -50.1 | -4.7
COc1ccccc1NS(=O)(=O)c1cccc(C(=O)N2CC(C)OC(C)C2)c1 (stereo not drawn) | 0.7 | -1.2 | -2.8 | 11.6 | 4.6 | 4.0
Cc1ccc(C(=O)NC(=S)N2CCN(c3ccc([N+](=O)[O-])cc3)CC2)cc1 | 2.4 | 1.6 | 0.8 | 3.1 | -6.0 | 2.4
SMILES | DAGLB inhibitor | pPAFAH inh | PAFAH1B2 FP inh | PAFAH1B3 inh | PAFAH2 FP inh | ATG4B inhibitor
Fc1ccc(-c2cc(C(F)(F)C(F)F)[nH]n2)cc1 | x | 25.2* | x | x | x | 3.5
COc1ccc(/C(C)=N/NC(=O)c2ccccc2N)cc1 | -2.6 | -0.7 | 5.9 | 2.9 | 4.3 | -10.6
Cc1noc(C)c1COc1ccccc1C(=O)NC(C)c1ccc(Cl)cc1 (stereo not drawn) | -4.2 | -3.9 | 32.2* | 9.0 | 0.4 | -15.3
O=C1[C@H]2[C@@H](c3ccccc3)N[C@]3(CCCN(Cc4ccc(F)cc4)C3=O)[C@H]2C(=O)N1Cc1ccccc1 | -1.8 | x | x | x | x | x
COc1ccc(NS(=O)(=O)c2ccc(NC(=S)NC(=O)C(C)C)cc2)cc1 | -2.9 | 16.6 | -0.3 | -4.4 | -7.6 | -1.9
O=C(O)c1ccccc1NS(=O)(=O)c1ccc(NN=Cc2ccccc2F)c([N+](=O)[O-])c1 | 23.9 | 51.1* | 15.4 | 8.3 | 7.0 | 39.8
COc1ccc(Cc2[nH]n3c(=O)c(Cl)c(C)nc3c2-c2ccccc2)cc1 | -2.2 | 2.5 | -0.6 | 13.8 | 15.7 | 16.2
COc1ccc(CNC(=O)Cn2cccc2C(=O)c2ccccc2)cc1 | -0.5 | 5.1 | 7.6 | 2.9 | -1.7 | -1.5
COc1ccc(-c2ccc3c(N)c(C(=O)c4ccc(OC)c(OC)c4)sc3n2)cc1 | -2.8 | 5.0 | 0.0 | 0.9 | 3.6 | 0.4
CCCc1ccc2oc(C(=O)N3CCC(COC)C3)c(C)c2c1 (stereo not drawn) | -6.4 | 26.8* | 4.9 | -1.8 | 9.5 | -12.8
O=C(NCCCN1CCOCC1)C(=O)N/N=C/c1ccc2c(c1)OCO2 | -0.3 | -3.1 | 2.9 | 2.4 | 0.1 | 7.1
COC(=O)c1ccc2c(c1)NC(=O)c1ccccc1S2 | 0.4 | 5.8 | 5.2 | 5.2 | -1.5 | -6.9
COc1ccccc1C(=O)OCC(=O)Nc1ccc(OC(F)F)cc1 | -2.5 | 28.5* | -2.1 | -5.7 | 47.6* | -8.5
CC1CCN(S(=O)(=O)c2ccc3c(c2)oc(=O)n3C)CC1 | 1.6 | 0.2 | 25.4* | 5.8 | -5.6 | -13.2
CC1=C(C(=O)OCC(Br)(Br)Br)C(c2cccc([N+](=O)[O-])c2)NC(=O)N1CCCC(=O)O (stereo not drawn) | 3.3 | -3.1 | 92.0* | -7.0 | -1.6 | 14.2
O=S(=O)(NCCCc1ccccc1)c1ccc(Cl)cc1 | -13.9 | 15.7 | 26.1* | 0.8 | 8.4 | 3.1
O=C(COc1ccc2c(c1)oc(=O)c1ccccc12)NCCN1CCOCC1 | 2.8 | -7.6 | 0.9 | 3.0 | 1.9 | -2.3
Cc1cn2c(nc(=O)c3cccnc32)s1 | -2.1 | -0.9 | 1.0 | 9.0 | 11.0 | -0.5
COc1ccc2oc(C(=O)OCC(=O)N3CCCCC3)c(C)c2c1 | 0.5 | 1.1 | -0.8 | -1.9 | -0.3 | -5.7
